# Bioassay records as filed in PubChem.
# In the library only some 7.5% were active in any assay of this set; here they are far more common.
# Vaccinia Venus = inhibitors of vaccinia virus (Venus reporter) | Vaccinia virus Venus reporter expression, fluorescence | Potency, µM (highest dose often 36.5 µM), for the others: at the top dose activity change, negative = inhibition, actives largely listed as inhibitors | 330,000 tested, 0.46% active; calls by dose curve; tested in A549 cells; note: potency is the fitted concentration of half-maximal effect; nearly all actives have a fitted effect of over 30% in size
# Giardia FBPA inh = inhibitors of Giardia lamblia fructose-1,6-bisphosphate aldolase | A8B2U2 | purified Giardia FBPA | Potency, µM (titrated, usually from 59.6 µM), for inactives: top-dose activity, negative = inhibition, usual class: inhibitors | 290,000 tested, 0.71% active | AID 2451; note: potency is the fitted concentration of half-maximal effect; nearly all actives have a fitted effect of over 55% in size
# Target sequence (A8B2U2 whole entry, looked up): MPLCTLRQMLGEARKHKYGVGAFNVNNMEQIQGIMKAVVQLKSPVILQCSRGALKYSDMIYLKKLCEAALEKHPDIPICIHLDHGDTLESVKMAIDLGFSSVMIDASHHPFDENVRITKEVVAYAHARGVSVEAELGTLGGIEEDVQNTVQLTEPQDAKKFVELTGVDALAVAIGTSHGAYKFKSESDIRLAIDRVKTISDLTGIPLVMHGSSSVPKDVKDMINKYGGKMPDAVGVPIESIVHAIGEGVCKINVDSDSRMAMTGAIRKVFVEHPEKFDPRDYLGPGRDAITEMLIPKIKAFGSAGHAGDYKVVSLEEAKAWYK
#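 Giardia FBPA (40 nM reagent) was preincubated 10 min at RT with compound (up to 57.5 uM final), then substrate plus GAPDH/TPI/NAD/arsenate coupling system with diaphorase/resazurin was added; resorufin fluorescence (525/598 nm) was read after 20 min.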
# VACV mCherry inh = inhibitors of vaccinia virus infection (mCherry reporter signal). 310,000 tested, 0.63% active. Vaccinia virus mCherry reporter infection, fluorescence. Potency, µM (doses to about 36.5 µM), without a hit: top-dose activity change, negative = inhibition, usual class: inhibitors. AID 720579; calls by dose curve; tested in A549 cells; note: potency is the fitted concentration of half-maximal effect; nearly all actives have a fitted effect of over 35% in size
# HCMV antiviral = blocks human cytomegalovirus replication; HFF cells, HCMV-luciferase reporter, 72 h; stronger effect = lower value; activity change, negative = inhibition, % at 57.5 µM; AID 1259415; 410,000 tested, 4.5% active; in the data active = activity change below about -60%; inconclusive = no clear call, values can overlap the other calls; inactive = above about -39%
#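 HFF cells seeded 16 h at 37C, treated with compounds, infected with luciferase-reporter HCMV at MOI 1 PFU/cell; luciferase read at 72 h post infection, normalized to buffer-only and Salinomycin controls.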
# HCV inhibitor = blocks hepatitis C virus. Huh7.5.1 HCVcc-Cre infection, luciferase reporter, 44 h. Potency, µM (highest dose often 41.8 µM), without a hit: at the highest dose activity change, negative = inhibition, actives largely listed as inhibitors. 340,000 tested, 3.4% active. AID 651820; note: potency is the fitted concentration of half-maximal effect
#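 Cells (1,000/well) were plated 4 h before compound, then infected with HCVcc-Cre virus (~0.5 moi). After 44 h further culture, infection was read as luciferase luminescence following a 15 min substrate incubation at room temperature.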
# FMDV inh = blocks foot and mouth disease virus. FMDV antiviral cell-based qHTS. 410,000 tested, 1.2% active. Potency, µM (top dose mostly 57.9 µM), for inactives: at the top dose activity change, negative = inhibition, usual class: inhibitors; calls by dose curve; tested in HEK293T cells; note: read-out not given here; potency is the fitted concentration of half-maximal effect; nearly all actives have a fitted effect of over 45% in size
# Numbers without * were called inactive; i = inactive; ? = inconclusive; nt = not tested or not shown; ! = not active in a repeat; [ ] = remark or other dose. Unless noted, calls come from the whole dose curve; as a rule, active = well fitted curve in the direction sought with a large enough effect; inconclusive = small, poorly fitted or top-dose-only effect, or another doubt; inactive = no such curve, though single readings can be large; an effect the other way counts as inactive or inconclusive. % is set by controls: 0 for no effect and ±100 for the full control effect.
SMILES,Vaccinia Venus,Giardia FBPA inh,VACV mCherry inh,HCMV antiviral,HCV inhibitor,FMDV inh
Oc1ccc(N=Cc2ccc(O)c(O)c2)cc1,-11%,1.6µM*,-18%,nt,-3%,-16%
CC(Oc1ccc2c(-c3ccccc3)cc(=O)oc2c1)C(=O)NCC(O)c1ccccc1 (stereo not drawn),-9%,6%,-10%,10,8.9µM*,-24%
COc1cc([N+](=O)[O-])cc(/C=C2/SC(=S)N(Cc3ccccc3)C2=O)c1O,i,-7%,299%,-88*,-28%,?
CC(=O)C(C)Oc1ccc2c3c(c(=O)oc2c1)CCCC3 (stereo not drawn),-18%,-6%,-10%,62,?,6%
CN(C)C(=O)c1cccc(-c2cnc3c(NC=O)cc(-c4cccc(C(F)(F)F)c4)cn23)c1,?,nt,?,?,nt,32µM*
O=C(Nc1ccc(Br)c(C(F)(F)F)c1)c1ccccc1,-28%,-9%,?,-90*,-27%,-24%
CN(C)/C=N/c1ncc(C(=O)c2ccc(Cl)cc2)s1,nt,-6%,nt,-5,-4%,1%
Cc1nc(NCc2ccco2)c2c3c(sc2n1)CCC3,-5%,-1%,nt,-70*,-15%,?
O=C(NCCNC(=O)c1cccnc1)c1cccnc1,-5%,nt,-8%,nt,nt,-13%
COc1ccc(-c2cnc(SCC(=O)Nc3ccc4c(c3)OCO4)n2Cc2ccco2)cc1,-14%,5%,-24%,-24,14µM*,?
Cc1nn(C(=O)COc2ccccc2Br)c(C)c1Sc1ccccc1,-10%,nt,-23%,11,nt,7%
CCOC(=O)c1c(C)[nH]c(NC(=O)NNC(=O)c2ccccc2Cl)c1C,nt,nt,nt,-27,11µM*,-20%
COc1cc(NC(=O)c2ccccn2)cc(OC)c1OC,nt,-7%,nt,-33,7%,6%
Cc1nc(C)c(-c2ccc(SCC(=O)Nc3cccc(Cl)c3)nn2)s1,-14%,nt,-11%,7,10µM*,?
CCCCCCc1cc2cc(S(=O)(=O)c3ccc(F)c(Cl)c3)c(=O)oc2cc1O,?,4%,?,-102*,?,0%
O=C(Cc1coc2ccc3ccccc3c12)NCc1ccccc1,nt,-1%,nt,-7,10µM*,12%
O=S(=O)(c1ccc(F)cc1)N1CCN=C1SCc1cccnc1,-16%,-15%,-9%,-67*,6%,-5%
CCOC(=O)c1c(C)[nH]c(CCC(=O)NC(C)c2ccccc2)c1C (stereo not drawn),-2%,nt,-4%,14,nt,-5%
CCCc1nn2c(=O)cc(COC(=O)c3cccc(NC(=O)c4cccs4)c3)nc2s1,-13%,nt,i,24,nt,12%
COC(=O)c1ccc(C(=O)N=c2sccn2C)cc1,-5%,-2%,i,-18,2%,0%
CCOC(=O)c1c(NC(=O)CSc2nnnn2-c2ccccc2)sc2c1CC(C)(C)NC2(C)C,?,8%,-28%,nt,-18%,-26%
CCn1nc(C(=O)NNC(=O)c2ccccc2OCc2c(C)noc2C)c2ccccc2c1=O,nt,nt,nt,-83*,?,-28%
COc1cccc2c(=O)c(C(=O)NCc3cccs3)c[nH]c12,nt,-7%,nt,38,5%,4%
Cc1ccc(C)c(NC(=O)CCOc2ccccc2)c1,-16%,5%,i,-67*!,10%,5%
COc1ccc(/C=N/NC(=O)c2cccnc2)cc1,nt,5%,nt,-22,8%,39%
SMILES,Vaccinia Venus,Giardia FBPA inh,VACV mCherry inh,HCMV antiviral,HCV inhibitor,FMDV inh
Cc1ccc(C(OC(=O)c2ccco2)C(=O)NCc2cccs2)cc1 (stereo not drawn),-7%,0%,-14%,-27,-1%,16%
COc1ccc(NC(=O)Cc2ccc(Cl)cc2)cc1S(=O)(=O)N1CCCCC1,nt,nt,nt,?,14µM*,-4%
O=S1(=O)C2CC3C=CC2(CN1Cc1cccc(F)c1)O3 (stereo not drawn),nt,8%,nt,nt,nt,nt
Fc1ccc(NC(=S)Nc2ccc(Br)cc2)cc1,?,-8%,?,-79*,?,-6%
Cc1cc(C)nc(N2CCN(c3ccc(F)cc3)CC2)n1,nt,-11%,nt,-24,10µM*,24%
CCn1cc(C2=NOC(C(=O)Nc3c(C)nn(Cc4ccc(F)cc4)c3C)C2)c(C)n1 (stereo not drawn),-9%,4%,i,-19,?,?
CC(C)C(=O)NCC1CCC2(CCN(Cc3ccc(-c4ccccc4Cl)o3)CC2)O1 (stereo not drawn),-23%,nt,-24%,nt,nt,-1%
CC1=CCC(C(=O)O)(C(=O)N/N=C/c2cccs2)C(c2ccc([N+](=O)[O-])cc2)C1 (stereo not drawn),nt,19%,nt,-39,14%,-5%
Cc1cccc(N(CC(=O)Nc2ccccc2-c2ccccc2)S(=O)(=O)c2ccccc2)c1C,-25%,15%,?,-61*,?,-25%
C=CC(=O)N1C/C=C\C(c2ccc(OC)cc2)N(Cc2ccc(F)cc2)C(=O)C1 (stereo not drawn),0.89µM*,-1%,?,7,0%,-22%
CCc1ccc(-c2[nH]nc3nc(-c4ccc(OC)cc4)cc(C(=O)NCCc4ccc(OC)c(OC)c4)c23)cc1,-22%,nt,?,-91*,nt,?
O=C(O)c1ccc(NC2=C/C(=N/S(=O)(=O)c3cccs3)c3ccccc3C2=O)cc1,8%,nt,-6%,-24,nt,10µM*
COc1cc(/C=C2\COC/C(=C\c3cc(OC)c(OC)c(OC)c3)C2=O)cc(OC)c1OC,?,-4%,?,-98*,1µM*,3.5µM*
Cc1cccnc1-c1cccc2c1OC(CNC(=O)Cc1c(C)noc1C)C2 (stereo not drawn),0%,nt,-10%,nt,nt,-7%
CCOC(=O)CSc1nnc(-c2c[nH]c3ccccc23)n1CC,7%,-2%,14%,-11,16%,-18%
CCS(=O)c1ccccc1C(=O)OCC(=O)Nc1cccc(S(=O)(=O)N2CCCCC2)c1 (stereo not drawn),nt,nt,nt,-8,10µM*,?
O=C(CCl)Nc1sccc1C(=O)c1ccccc1,-9%,nt,-10%,-14,2%,20µM*
NS(=O)(=O)c1ccc(CCNCc2cc(Br)ccc2OCc2ccccc2)cc1,?,0%,-20%,-66*,11µM*,?
Cc1ccc(S(=O)(=O)/N=C(\Nc2cc(C)on2)c2ccc(Cl)cc2)cc1,-21%,0%,?,-13,-3%,36%
CN(C)C(=S)Nc1nc2ccccc2s1,-24%,?,-17%,-4,14µM*,34%
Cc1cc(Cn2nnc3ccccc32)c(O)c(C(C)(C)C)c1,?,nt,-14%,-20,10µM*,16%
Cc1ccc(S(=O)(=O)Nc2ccc(Nc3nccn4c(-c5ccc6ccccc6c5)cnc34)cc2)cc1,-24%,nt,?,5,nt,14%
O=C(N/N=C/c1ccccn1)c1[nH]c2ccc([N+](=O)[O-])cc2c1-c1ccccc1,-14%,-21%,-16%,-13,?,?
COc1cc(NC(=O)C2CSC3(C)CCC(=O)N23)c(OC)cc1Cl (stereo not drawn),-17%,nt,-2%,4,10µM*,-12%
Cc1cc(C)cc(N(CCC(=O)Nc2nnc(C3CC3)s2)S(=O)(=O)c2ccc(Cl)cc2)c1,?,-3%,?,-61*,?,0%
COc1ncc2nc(-c3ccc(F)cc3)c(=O)n(Cc3ccc(F)cc3)c2n1,nt,0%,nt,nt,nt,-2%
CCOc1ccc(NC(=O)COc2cccc3cccnc23)cc1S(=O)(=O)N1CCCC1,-19%,nt,-6%,-11,nt,-10%
CCc1ccc(/C=C2\SC(=S)N(CCCC(=O)Nc3nccs3)C2=O)cc1,-7%,-3%,i,-93*,13%,14%
